From PubChem
This is one part of a sample in which hits are shown more often than they occur.
ST2 inh = inhibitors of human ST2 (IL1RL1) binding to IL-33; AlphaLISA ST2-Fc/biotin-IL-33 interaction, 1 h; inhibition, % for hits at 17 µM; 2.3% of 78,000 active; in the data active = inhibition above about 30%
Target sequence (Q01638 whole entry, looked up): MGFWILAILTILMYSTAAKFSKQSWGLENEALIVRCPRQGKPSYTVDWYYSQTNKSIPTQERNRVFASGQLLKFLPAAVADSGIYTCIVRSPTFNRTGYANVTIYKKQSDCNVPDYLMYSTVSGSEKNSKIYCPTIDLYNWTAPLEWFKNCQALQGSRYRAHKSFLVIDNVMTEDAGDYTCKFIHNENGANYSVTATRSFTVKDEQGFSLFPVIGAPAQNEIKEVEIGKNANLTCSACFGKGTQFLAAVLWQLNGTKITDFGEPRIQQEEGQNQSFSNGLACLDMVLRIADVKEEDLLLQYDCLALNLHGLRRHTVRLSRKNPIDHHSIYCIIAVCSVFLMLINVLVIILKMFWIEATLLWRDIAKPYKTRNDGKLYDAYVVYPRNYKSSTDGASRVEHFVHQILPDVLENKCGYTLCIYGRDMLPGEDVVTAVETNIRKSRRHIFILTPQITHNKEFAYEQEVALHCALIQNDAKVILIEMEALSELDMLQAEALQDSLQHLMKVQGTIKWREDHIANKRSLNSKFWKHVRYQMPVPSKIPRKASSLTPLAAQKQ
* hit, by the source's call; i = inactive.

SMILES | ST2 inh
CC(=O)N1CCc2cc(S(N)(=O)=O)ccc21 | i
O=C(Cc1nnc(NC(=O)Nc2ccccc2F)s1)Nc1ccccc1 | i
N#C/C(=C\c1ccc(N2CCOCC2)cc1)c1nc2ccccc2[nH]1 | i
O=C(Nc1c2c(nn1-c1cccc(Cl)c1)CS(=O)C2)c1ccc(F)cc1 (stereo not given) | i
N#CCc1nc(-c2ccc(-c3ccccc3)cc2)cs1 | i
C[C@@H]1O[C@@H](Nc2ccc(Cl)cc2[N+](=O)[O-])[C@H](O)[C@H](O)[C@H]1O | i
CC1CCCC(NC(=O)CN2C(=O)/C(=C/c3ccccc3F)Sc3ccccc32)C1C (stereo not given) | 32%*
O=C(NCc1cnn(Cc2ccccc2)c1)c1cn(C2CCCCCC2)nn1 | i
O=C(NCc1cccs1)c1ccc(F)cc1 | i
COCc1cc(C)n(CC(=O)c2ccccc2)c(=O)c1C#N | i
c1ccc(N2CCN(c3cc(-n4cccn4)ncn3)CC2)cc1 | i
COc1cc(C(Nc2cc(C)ccn2)c2ccc3cccnc3c2O)ccc1O (stereo not given) | i
CC1(C)Cc2c(oc3ncn4ncnc4c23)CS1 | i
O=C(NC[C@H]1O[C@@H](CO)[C@@H](O)[C@H]1N1CCN(c2ccccc2)CC1)c1ccc(F)c(Cl)c1 | i
CCN1CCN(CC(=O)N2CCCc3c2c(=O)oc2ccc(OCc4ccccc4)cc32)CC1 | 30%*
COc1cccc(C2C3=C(CCCC3=O)Nc3nc(SCc4ccccc4)[nH]c(=O)c32)c1 (stereo not given) | i
O=C(CSc1c2c(nc3ccc(Cl)cc13)CCCC2)NCCCN1CCCC1=O | i
CC(C)NS(=O)(=O)c1cccc2nonc12 | i
O=c1oc(-c2ccccc2Cl)nc2ccc(Br)cc12 | i
O=C(Cc1ccccc1)Nc1cccc(NC(=O)Cc2ccccc2)n1 | i
Cc1ccc(-c2cc(=O)c(=O)[nH][nH]2)cc1 | i
COC(=O)[C@@H]1Cc2ncn(C(C)C)c2CN1S(=O)(=O)c1ccc(C#N)cc1 | 35%*
COc1cccc(NC(=O)/C(C#N)=C\c2cn(Cc3cccc(C)c3)c3ccccc23)c1 | 33%*
c1ccc(CN2CCN(C3CCCCCC3)CC2)cc1 | i
CC1(C)OC2c3ccccc3OC3(C)CCC1CC23 (stereo not given) | i
SMILES | ST2 inh
C=CCC1c2cccc(C(=O)O)c2C(=O)N1c1cccc(OC)c1 (stereo not given) | i
Cc1ccccc1Cn1nc(C)c(NC(=O)c2cc(C(C)C)on2)c1C | i
COc1ccc(-c2c3c(=O)n(C)c(=O)n(C)c3c3cccnn23)cc1 | i
Cc1ccc(/C=N\OC(=O)c2nn(C)cc2Cl)cc1 | i
N#Cc1nc(COc2ccccc2Cl)oc1N1CCCC1 | 73%*
CC(=O)n1cc(C(C[N+](=O)[O-])SCCN)c2ccccc21 (stereo not given) | 30%*
N#Cc1c(-n2cccc2C=O)sc2c1CCCC2 | i
O=C(NC1CCN(Cc2cccnc2)CC1)c1cccc2nccnc12 | i
CCc1nnc(CN(CC)C(=O)c2cnn3c2CCCC3)o1 | i
C#CCOc1nc2c(c(=O)n(C)c(=O)n2C)n1Cc1ccccc1Cl | i
FC(F)(F)c1cc(-c2ccc(Cl)cc2)nc(-n2cccn2)n1 | i
CCOc1ccc(/C=c2\sc3n(c2=O)CN(c2cccc(C(C)=O)c2)CN=3)cc1 | 31%*
COc1ccc(C(=O)Nc2ccc3nn(-c4ccc(Cl)cc4)nc3c2)cc1 | 37%*
COc1ccc(C(=O)CSc2nnc(C(O)c3ccccc3)n2-c2ccccc2)cc1 (stereo not given) | i
CC(C)C1NC(=O)CNC(=O)C2CCCN2C(=O)C(Cc2c[nH]c3ccccc23)NC(=O)CNC(=O)C(C(O)c2ccc(O)cc2)NC(=O)CNC1=O (stereo not given) | i
N#CC1=C(N)Oc2nc[nH]c(=O)c2C1c1ccccc1Cl (stereo not given) | 94%*
O=C(CN1C(=O)CC(c2ccccc2)Sc2ccccc21)N1CCOCC1 (stereo not given) | i
CC(C)NC(=O)C(=O)Nc1ccc(Br)cc1 | i
CC(C)(C)c1ccc(C(=O)Nc2ccc3c(c2)OCO3)cc1 | i
Cc1nnc([C@H]2CCN(c3nccc(C(F)(F)F)n3)C2)o1 | i
CC1(C)Cc2ccccc2-c2nc(-c3ccccc3)oc(=O)c21 | 41%*
CN1C(=O)N(Cc2ccccc2)C2(CCN(Cc3ccc(N(C)c4ccccc4)cc3)CC2)C1=O | i
CCC(=O)Nc1nnc(N=Cc2ccc(Br)s2)s1 | i
COCCCNc1oc(-c2ccccc2Cl)nc1S(=O)(=O)c1ccccc1 | i
COc1cccc(CN2CCCC(O)(CN3CCC(n4cnnc4)CC3)C2=O)c1 (stereo not given) | i
